According to PubChem BioAssay (EPA / NIEHS):
“And” between values parts separate entries of the source, which are not always exact repeats. Equal values may be shown once. A structure can be active in one record and inactive in another. The source made the active and inactive calls. The calls were made as follows: active = hit-call score of the fitted dose curve at least 0.9, where 1 is the maximum; inactive = score below 0.9.

Experiments:
Details in all cases: mRNA level, 48 h; actives raise or lower the signal
[1] = read-out: Cytochrome P450 (CYP1A1), CYP1A1 (gene 1543); assay: LTEA_HepaRG_CYP1A1: Life Technologies and Expression Analysis (LTEA) Assay for Cytochrome P450 (CYP1A1) using HepaRG (AID 2283454)
Outline: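 Differentiated human HepaRG cells, after 48 h plating, exposed in duplicate for 48 h in serum-free induction medium to 8 half-log concentrations up to 100 uM in 0.5% DMSO. CYP1A1 mRNA by qRT-PCR, normalized to ACTB/GAPDH/POLR2A; bidirectional fit versus DMSO.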

[2] = read-out: CFLAR gene, CFLAR (gene 8837); assay: LTEA_HepaRG_CFLAR: Life Technologies and Expression Analysis (LTEA) Assay for CFLAR gene using HepaRG (AID 2283455)
Outline: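 HepaRG cells were plated for 48 h, switched to serum-free induction medium, then exposed in duplicate for 48 h to 8 concentrations (top 100 uM, half-log steps, 0.5% DMSO). CFLAR mRNA was measured by qRT-PCR, normalized to ACTB, GAPDH and POLR2A.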

[3] = read-out: growth arrest and DNA damage 45 (GADD45A), GADD45A (gene 1647); assay: LTEA_HepaRG_GADD45A: Life Technologies and Expression Analysis (LTEA) Assay for growth arrest and DNA damage 45 (GADD45A) using HepaRG (AID 2283458)
Outline: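 Human HepaRG liver cells are treated in duplicate for 48 h with chemicals in 0.5% DMSO, highest concentration 100 uM. Expression is read by qRT-PCR and analyzed in both directions against vehicle.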

[4] = read-out: ABC Transporter (ABCB1), ABCB1 (gene 5243); assay: LTEA_HepaRG_ABCB1: Life Technologies and Expression Analysis (LTEA) Assay for ABC Transporter (ABCB1) using HepaRG (AID 2283460)
Outline: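 Differentiated human HepaRG cells, plated 48 h then switched to serum-free induction medium, were exposed in duplicate to eight half-log concentrations up to 100 uM in 0.5% DMSO for 48 h. ABCB1 mRNA was measured by TaqMan qRT-PCR, normalized to ACTB/GAPDH/POLR2A.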

[5] = read-out: growth arrest and DNA damage 45 (GADD45B), GADD45B (gene 4616); assay: LTEA_HepaRG_GADD45B: Life Technologies and Expression Analysis (LTEA) Assay for growth arrest and DNA damage 45 (GADD45B) using HepaRG (AID 2283461)
Outline: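 Differentiated human HepaRG cells in serum-free induction medium exposed 48 h in duplicate to eight concentrations, top 100 uM, half-log steps, 0.5% DMSO. GADD45B mRNA by TaqMan qRT-PCR, normalized to ACTB, GAPDH, POLR2A; bidirectional fit versus DMSO.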

[6] = read-out: ABC Transporter (ABCC3), ABCC3 (gene 8714); assay: LTEA_HepaRG_ABCC3: Life Technologies and Expression Analysis (LTEA) Assay for ABC Transporter (ABCC3) using HepaRG (AID 2283462)
Outline: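 Differentiated human HepaRG cells exposed 48 h in serum-free induction medium, 0.5% DMSO vehicle, 8-point half-log series to 100 uM in duplicate. ABCC3 mRNA by qRT-PCR, normalised to ACTB, GAPDH, POLR2A; bidirectional fit vs DMSO.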

[7] = read-out: ABC Transporter (ABCB11), ABCB11 (gene 8647); assay: LTEA_HepaRG_ABCB11: Life Technologies and Expression Analysis (LTEA) Assay for ABC Transporter (ABCB11) using HepaRG (AID 2283463)
Outline: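 Differentiated human HepaRG cells were exposed for 48 h in serum-free induction medium to eight half-log concentrations up to 100 uM in 0.5% DMSO. ABCB11 mRNA was quantified by qRT-PCR, normalized to ACTB, GAPDH and POLR2A, and fitted bidirectionally versus DMSO.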

[8] = read-out: ABC Transporter (ABCC2), ABCC2 (gene 1244); assay: LTEA_HepaRG_ABCC2: Life Technologies and Expression Analysis (LTEA) Assay for ABC Transporter (ABCC2) using HepaRG (AID 2283464)
Outline: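 Differentiated HepaRG cells in serum-free induction medium exposed 48 h to eight half-log concentrations up to 100 uM, 0.5% DMSO, in duplicate. ABCC2 mRNA measured by qRT-PCR (TaqMan, Fluidigm), normalized to ACTB, GAPDH and POLR2A. Fitted in both directions against DMSO.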

[9] = read-out: Broad substrate specificity ATP-binding cassette transporter ABCG2 (Homo sapiens) (UniProt Q9UNQ0); assay: LTEA_HepaRG_ABCG2: Life Technologies and Expression Analysis (LTEA) Assay for ABC Transporter (ABCG2) using HepaRG (AID 2283465)
Outline: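 Differentiated HepaRG cells in serum-free induction medium were exposed for 48 h, in duplicate, to eight half-log concentrations up to 100 uM in 0.5% DMSO. ABCG2 mRNA was measured by TaqMan qRT-PCR, normalized to ACTB, GAPDH and POLR2A, and fitted bidirectionally versus DMSO.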

[10] = read-out: Peroxisomal acyl-coenzyme A oxidase 1 (ACOX1) gene, ACOX1 (gene 51); assay: LTEA_HepaRG_ACOX1: Life Technologies and Expression Analysis (LTEA) Assay for Peroxisomal acyl-coenzyme A oxidase 1 (ACOX1) gene using HepaRG (AID 2283467)
Outline: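 Differentiated human HepaRG cells were exposed in duplicate for 48 h in serum-free induction medium to eight half-log concentrations up to 100 uM in 0.5% DMSO. ACOX1 mRNA was then quantified by TaqMan qRT-PCR, normalized to ACTB, GAPDH and POLR2A.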

[11] = read-out: Alkaline Phosphatase, Placental (ALPP) gene, ALPP (gene 250); assay: LTEA_HepaRG_ALPP: Life Technologies and Expression Analysis (LTEA) Assay for Alkaline Phosphatase, Placental (ALPP) gene using HepaRG (AID 2283468)
Outline: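 HepaRG cells plated 48 h, then exposed in duplicate for 48 h in serum-free induction medium to 8-point half-log series from 100 uM in 0.5% DMSO. ALPP mRNA by TaqMan qRT-PCR, normalized to ACTB/GAPDH/POLR2A; bidirectional fit versus DMSO.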

[12] = read-out: Bcl-2 (BAD) gene, BAD (gene 572); assay: LTEA_HepaRG_BAD: Life Technologies and Expression Analysis (LTEA) Assay for Bcl-2 (BAD) gene using HepaRG (AID 2283469)
Outline: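 Differentiated human HepaRG cells in serum-free induction medium were exposed in duplicate for 48 h to eight concentrations (top 100 uM, half-log steps, 0.5% DMSO). BAD mRNA was quantified by qRT-PCR normalised to ACTB, GAPDH and POLR2A, with bidirectional fitting versus DMSO.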

[13] = read-out: Bcl-2 (BAX) gene, BAX (gene 581); assay: LTEA_HepaRG_BAX: Life Technologies and Expression Analysis (LTEA) Assay for Bcl-2 (BAX) gene using HepaRG (AID 2283470)
Outline: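 Concentration-response endpoint fitted in both directions relative to 0.5% DMSO vehicle. Human HepaRG cultures receive test chemicals for 48 h at up to 100 uM; BAX mRNA is quantified by qRT-PCR against housekeeping genes.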

[14] = read-out: adenosine kinase (ADK) gene, ADK (gene 132); assay: LTEA_HepaRG_ADK: Life Technologies and Expression Analysis (LTEA) Assay for adenosine kinase (ADK) gene using HepaRG (AID 2283471)
Outline: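 ADK expression quantified by qRT-PCR, normalised to three housekeeping genes, after 48 h exposure of HepaRG cells to eight concentrations (top 100 uM, half-log steps, duplicate, 0.5% DMSO). Up- or down-regulation fitted relative to vehicle.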

[15] = read-out: Alpha-fetoprotein (AFP) gene, AFP (gene 174); assay: LTEA_HepaRG_AFP: Life Technologies and Expression Analysis (LTEA) Assay for Alpha-fetoprotein (AFP) gene using HepaRG (AID 2283472)
Outline: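 After a 48 h plating period, cells are moved to serum-free induction medium and dosed in duplicate (100 uM maximum, half-log dilutions, 0.5% DMSO) for another 48 h. Total RNA goes to TaqMan qRT-PCR; AFP signal is housekeeping-normalized.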

BCL2L11 (gene 10018) = assay: LTEA_HepaRG_BCL2L11: Life Technologies and Expression Analysis (LTEA) Assay for Bcl-2 (BCL2L11) gene using HepaRG (AID 2283473)
Outline: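 Differentiated human HepaRG cells were exposed 48 h in serum-free induction medium to eight half-log concentrations up to 100 uM in 0.5% DMSO, in duplicate. BCL2L11 mRNA was quantified by TaqMan qRT-PCR, normalized to ACTB, GAPDH and POLR2A; induction or repression fitted versus DMSO.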

[16] = read-out: Forkhead box O3 (FOXO3), FOXO3 (gene 2309); assay: LTEA_HepaRG_FOXO3: Life Technologies and Expression Analysis (LTEA) Assay for Forkhead box O3 (FOXO3) using HepaRG (AID 2283459)
Outline: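 Differentiated human HepaRG cells in serum-free induction medium were exposed in duplicate for 48 h to eight half-log concentrations up to 100 uM in 0.5% DMSO. FOXO3 mRNA was quantified by qRT-PCR, normalized to ACTB, GAPDH and POLR2A, with bidirectional fitting versus DMSO.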

Measured: AC50

Broad substrate specificity ATP-binding cassette transporter ABCG2 (Homo sapiens), sequence (Q9UNQ0 whole entry, looked up): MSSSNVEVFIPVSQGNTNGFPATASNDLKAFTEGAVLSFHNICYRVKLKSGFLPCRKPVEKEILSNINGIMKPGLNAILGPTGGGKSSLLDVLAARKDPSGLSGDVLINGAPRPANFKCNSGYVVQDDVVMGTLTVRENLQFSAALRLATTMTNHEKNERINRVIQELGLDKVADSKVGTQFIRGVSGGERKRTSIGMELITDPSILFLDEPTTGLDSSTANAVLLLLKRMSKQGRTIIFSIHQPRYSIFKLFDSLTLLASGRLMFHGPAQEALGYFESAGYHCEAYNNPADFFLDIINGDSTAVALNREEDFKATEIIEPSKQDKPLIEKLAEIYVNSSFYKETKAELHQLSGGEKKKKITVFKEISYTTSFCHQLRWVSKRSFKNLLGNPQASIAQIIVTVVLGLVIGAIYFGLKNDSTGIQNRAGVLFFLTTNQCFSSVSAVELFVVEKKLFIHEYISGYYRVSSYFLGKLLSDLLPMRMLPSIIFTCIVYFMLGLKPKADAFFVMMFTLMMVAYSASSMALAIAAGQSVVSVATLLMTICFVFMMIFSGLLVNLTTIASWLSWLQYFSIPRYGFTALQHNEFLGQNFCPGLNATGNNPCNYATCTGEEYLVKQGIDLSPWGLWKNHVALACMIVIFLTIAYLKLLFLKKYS

Cc1ccc(-c2c(Cl)nc(C#N)n2S(=O)(=O)N(C)C)cc1
inactive: [4] | [9] | [13] | BCL2L11 (gene 10018)
active: [1] 3.53 µM | [2] 7.21 µM | [3] 22.5 µM | [5] 8.98 µM | [6] 7.3 µM | [7] 36.4 µM | [8] 4.39 µM | [10] 4.39 µM | [11] 50 µM | [12] 68.3 µM | [14] 50 µM | [15] 3.99 µM

C=CCC1=C(C)C(OC(=O)C2C(C=C(C)C)C2(C)C)CC1=O (stereo unspecified)
inactive: [2] | [3] | [4] | [5] | [6] | [8] | [10] | [11] | [12] | [13] | [14] | BCL2L11 (gene 10018)
active: [1] 50 µM and 31.8 µM and 35.1 µM | [7] 64.8 µM and 79.9 µM and 19 µM | [9] 50 µM and 79.2 µM | [10] 90.9 µM | [11] 92.4 µM and 71.1 µM | [15] 90.3 µM and 79.8 µM and 66.3 µM

COP(N)(=O)SC (stereo unspecified)
inactive: [1] | [2] | [3] | [16] | [4] | [5] | [6] | [7] | [8] | [9] | [10] | [11] | [12] | [13] | [14] | [15] | BCL2L11 (gene 10018)

COc1cnc(OC)n2nc(NS(=O)(=O)c3c(OCC(F)F)cccc3C(F)(F)F)nc12
active: [1] 32.8 µM | [4] 23.3 µM | [15] 50 µM
inactive: [2] | [3] | [5] | [6] | [7] | [8] | [9] | [10] | [11] | [12] | [13] | [14] | BCL2L11 (gene 10018)

CC1COC(Cn2cncn2)(c2ccc(Oc3ccc(Cl)cc3)cc2Cl)O1 (stereo unspecified)
inactive: [2] | [6] | [12] | [14] | BCL2L11 (gene 10018)
active: [1] 12.2 µM | [3] 12 µM | [4] 81.4 µM | [5] 9.92 µM | [7] 11.2 µM | [8] 34.4 µM | [9] 12.6 µM | [10] 50 µM | [11] 10.9 µM | [13] 13 µM | [15] 11 µM

CCCCNC(=O)OCC#CI
active: [1] 50 µM | [7] 50 µM | [8] 50 µM | [9] 9.92 µM | [11] 9.92 µM | [14] 50 µM
inactive: [2] | [3] | [16] | [4] | [5] | [6] | [10] | [12] | [13] | [15] | BCL2L11 (gene 10018)

CCCCOC(=O)c1ccccc1C(=O)OCCCC
inactive: [1] | [2] | [3] | [4] | [5] | [6] | [7] | [8] | [9] | [10] | [11] | [12] | [13] | [14] | [15] | BCL2L11 (gene 10018)
